Data published in PubChem BioAssay (NCI).
Compounds without any hit were thinned out: in the full panel of roughly 83,000, 20% have a hit.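 In brief: 96-well plates, 48 h treatment, single concentration, percent growth endpoint.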 Active and inactive are the calls of the source. Rule for the calls: active = growth percent below 10; inactive = the rest.

Tests used:
Test in all cases: NCI-60 one-dose screen, 48 h (100 = growth as untreated, 0 = no growth, -100 = all killed)
NCI-H226 lung = conditions: 10 µM unless noted
NCI-H322M lung = conditions: 10 µM unless noted
HOP-62 NSCLC = conditions: 10 µM unless noted
NCI-H460 lung = conditions: 10 µM unless noted
HOP-92 NSCLC = conditions: 10 µM
NCI-H522 lung = conditions: 10 µM unless noted
A549/ATCC NSCLC = conditions: 10 µM unless noted
786-0 renal = conditions: 10 µM unless noted
COLO 205 colon = conditions: 10 µM unless noted
DU-145 prostate = conditions: 10 µM unless noted
K-562 leukemia = conditions: 10 µM unless noted
MALME-3M melanoma = conditions: 10 µM unless noted
MDA-MB-231 breast = conditions: 10 µM unless noted
RXF 393 renal = conditions: 10 µM unless noted
SF-268 CNS = conditions: 10 µM unless noted
SF-295 CNS = conditions: 10 µM unless noted
SF-539 CNS = conditions: 10 µM unless noted
UACC-257 melanoma = conditions: 10 µM unless noted
M14 melanoma = conditions: 10 µM unless noted
NCI-H23 lung = conditions: 10 µM unless noted

Compound	growth (NCI-H226 lung)	growth (NCI-H322M lung)	growth (HOP-62 NSCLC)	growth (NCI-H460 lung)	growth (HOP-92 NSCLC)	growth (NCI-H522 lung)	growth (A549/ATCC NSCLC)	growth (786-0 renal)	growth (COLO 205 colon)	growth (DU-145 prostate)	growth (K-562 leukemia)	growth (MALME-3M melanoma)	growth (MDA-MB-231 breast)	growth (RXF 393 renal)	growth (SF-268 CNS)	growth (SF-295 CNS)	growth (SF-539 CNS)	growth (UACC-257 melanoma)	growth (M14 melanoma)	growth (NCI-H23 lung)
CN1CCN(Cc2ccc(NC(=O)c3cncc(C#Cc4cnc5ccc(N6CCN(C)CC6)nn45)c3)cc2C(F)(F)F)CC1	28% (inactive)	35.5% (inactive)	28.8% (inactive)	-82.4% (active)	-16.1% (active)	82.1% (inactive)	-71.4% (active)	-84.6% (active)	38.9% (inactive)	-94.2% (active)	-59% (active)	68.3% (inactive)	-66.7% (active)	-89.9% (active)	-50.7% (active)	-78.4% (active)	-98% (active)	101% (inactive)	-45.8% (active)	
Cc1ccc(-c2cc3nc(C(Cl)Cl)nc(C)n3n2)cc1		101% (inactive)	92.1% (inactive)	95.1% (inactive)	110% (inactive)	104% (inactive)	108% (inactive)	104% (inactive)	115% (inactive)	96.8% (inactive)	112% (inactive)	105% (inactive)	87% (inactive)	118% (inactive)	106% (inactive)	108% (inactive)	97.8% (inactive)	112% (inactive)	106% (inactive)	
C=CCOc1cccc(/C=C2\SC(=S)N(C3CC(=O)N(c4ccc(Br)cc4)C3=O)C2=O)c1 (centres undefined)	101% (inactive)	102% (inactive)	100% (inactive)	104% (inactive)	107% (inactive)	101% (inactive)	105% (inactive)	104% (inactive)	126% (inactive)	109% (inactive)	88.1% (inactive)	100% (inactive)	96.3% (inactive)	132% (inactive)	103% (inactive)	97.8% (inactive)	101% (inactive)	108% (inactive)	106% (inactive)	
C[C@H]1c2[nH]c3ccccc3c2C[C@H]2C(=O)N(CCCCCCC(=O)NO)CC(=O)N21	94.6% (inactive)	84.9% (inactive)	88.7% (inactive)	82.7% (inactive)	67.6% (inactive)	65.6% (inactive)	98% (inactive)	92% (inactive)	90.3% (inactive)	95.2% (inactive)	57.3% (inactive)	41.4% (inactive)	78.5% (inactive)	93% (inactive)	90.1% (inactive)	93.6% (inactive)	73.2% (inactive)	63% (inactive)	91.4% (inactive)	
O=C(c1ccc(Cl)cc1)C1[C@H](c2ccc(Cl)cc2)[C@@H](c2ccccc2)NC12C(=O)Nc1ccccc12 (some centres undefined)	53.5% (inactive)	65.5% (inactive)	69.6% (inactive)	32.7% (inactive)	50.4% (inactive)	78% (inactive)	42.6% (inactive)	64.2% (inactive)	73% (inactive)	65.1% (inactive)	33.6% (inactive)	78.7% (inactive)	53.6% (inactive)	48% (inactive)	48.1% (inactive)	45.6% (inactive)	74.8% (inactive)	75.2% (inactive)	50.2% (inactive)	
CCCC(=O)NC(c1cccnc1)c1cc(C(C)(C)C)c2cccnc2c1O (centres undefined)	12.7% (inactive)	33.6% (inactive)	25.9% (inactive)	3.55% (active)	50.5% (inactive)	7.22% (active)	18.2% (inactive)	2.54% (active)	20.3% (inactive)	31.8% (inactive)	12.5% (inactive)	25% (inactive)	34.6% (inactive)	53.6% (inactive)	24.2% (inactive)	17% (inactive)	13.4% (inactive)	4.98% (active)	3.19% (active)	
COc1ccc(-c2nn(-c3ccc(S(C)(=O)=O)cc3)cc2/C=N/O)cc1	94.7% (inactive)	108% (inactive)	109% (inactive)	102% (inactive)		100% (inactive)	105% (inactive)	105% (inactive)	119% (inactive)	107% (inactive)	107% (inactive)	103% (inactive)	96.7% (inactive)	103% (inactive)	108% (inactive)	106% (inactive)	92.1% (inactive)	104% (inactive)	109% (inactive)	
Cc1ccc(CSc2nc(-c3ccc(Cl)cc3)c(C#N)c(N3CCNCC3)n2)cc1	90.2% (inactive)	89% (inactive)	80.3% (inactive)	88.6% (inactive)	15.9% (inactive)	95% (inactive)	81.2% (inactive)	66.8% (inactive)	109% (inactive)	82.6% (inactive)	3.43% (active)	96.3% (inactive)	77.2% (inactive)	67.8% (inactive)	79.6% (inactive)	95.4% (inactive)	80.9% (inactive)	99.4% (inactive)	98.1% (inactive)	
CC(C)(C)c1ccc(-c2nnc(-c3nc4ccccc4nc3Cl)o2)cc1		92.9% (inactive)	11.1% (inactive)	88.1% (inactive)		99.1% (inactive)		105% (inactive)	104% (inactive)	86.2% (inactive)	65.9% (inactive)	101% (inactive)	90.5% (inactive)	88.4% (inactive)	42% (inactive)	103% (inactive)	93.8% (inactive)	61.9% (inactive)	93.1% (inactive)	90.9% (inactive)
Cn1cc(-c2cc(N)n3nc(-c4cn(C)c5ccccc45)cc3n2)c2ccccc21	113% (inactive)	98.5% (inactive)	108% (inactive)	93.3% (inactive)	88.8% (inactive)	109% (inactive)	75.8% (inactive)	63.7% (inactive)	123% (inactive)	88.1% (inactive)	7.81% (active)	84% (inactive)	76.4% (inactive)	95.6% (inactive)	100% (inactive)	95.9% (inactive)	84.1% (inactive)	107% (inactive)	32.1% (inactive)	
COC(=O)c1ccc(NC2=C/C(=N/S(=O)(=O)c3ccc(C(=O)O)cc3)c3ccccc3C2=O)cc1	32.7% (inactive)	107% (inactive)	88.2% (inactive)	96.3% (inactive)	23.3% (inactive)	81.7% (inactive)	98.7% (inactive)	9.38% (active)	115% (inactive)	7.85% (active)	0.527% (active)	-89.3% (active)	-21.6% (active)	-14.6% (active)	37.7% (inactive)	91.5% (inactive)	-83.1% (active)	-6.94% (active)	67.4% (inactive)	
NC(N)=Nc1ccc(Nc2cccc(Oc3ccc(Cl)c(C(F)(F)F)c3)c2)cn1		52.9% (inactive)	17.4% (inactive)	-71.3% (active)		18% (inactive)	19.9% (inactive)	54.3% (inactive)	-48.7% (active)	38.3% (inactive)	-48.8% (active)		47.5% (inactive)	56.6% (inactive)	53.6% (inactive)	23.8% (inactive)	78.5% (inactive)	31.9% (inactive)	41.2% (inactive)	32% (inactive)
CCOC(=O)c1c(N)c(C#N)cn1-c1cc(OC)c(OC)c(OC)c1	110% (inactive)	101% (inactive)	101% (inactive)	104% (inactive)		104% (inactive)	101% (inactive)	103% (inactive)	122% (inactive)	110% (inactive)	105% (inactive)	102% (inactive)	100% (inactive)	112% (inactive)	111% (inactive)	99% (inactive)	92.6% (inactive)	111% (inactive)	109% (inactive)	
COc1cccc(N2CCN(c3ncnc4c3[nH]c3ccc(F)cc34)C[C@H]2C)c1	33.5% (inactive)	89.6% (inactive)	56.6% (inactive)	66.3% (inactive)	53.3% (inactive)	33.1% (inactive)	61% (inactive)	71.4% (inactive)	61.4% (inactive)	81.5% (inactive)	26.6% (inactive)	48.2% (inactive)	64.3% (inactive)	88% (inactive)	84.5% (inactive)	31.8% (inactive)	69.6% (inactive)	15.4% (inactive)	41.7% (inactive)	
CC(=O)O[C@@H]1C(=O)N(c2cnccn2)[C@H]1c1ccccc1[N+](=O)[O-]	39.3% (inactive)	36.6% (inactive)	41.5% (inactive)	-5.1% (active)	9.48% (active)	-45.7% (active)	14.4% (inactive)	14.7% (inactive)	20.9% (inactive)	2.33% (active)	9.97% (active)	51.8% (inactive)	22.4% (inactive)	62.9% (inactive)	19.4% (inactive)	23.9% (inactive)	-32.5% (active)	44.7% (inactive)	-2.82% (active)	
CCCCCCCn1cc2c(NCCc3ccccc3)ncnc2n1	103% (inactive)	102% (inactive)	94.1% (inactive)	100% (inactive)	94.2% (inactive)	95.3% (inactive)	98.2% (inactive)	99.5% (inactive)	129% (inactive)	102% (inactive)	88.6% (inactive)	94.4% (inactive)	94% (inactive)	104% (inactive)	99.3% (inactive)	90% (inactive)	95.9% (inactive)	102% (inactive)	100% (inactive)	
COc1ccc2c(c1)c(-c1cc(N)n3nc(-c4cn(C)c5ccc(OC)cc45)cc3n1)cn2C	126% (inactive)	101% (inactive)	103% (inactive)	-64.3% (active)	86.8% (inactive)	109% (inactive)	46.1% (inactive)	91.9% (inactive)	123% (inactive)	93.1% (inactive)	-16.6% (active)	98% (inactive)	78.4% (inactive)	128% (inactive)	109% (inactive)	98.9% (inactive)	94.9% (inactive)	110% (inactive)	111% (inactive)	
Cc1ccc2sc3c(c2c1)OC(N)=C(C#N)C3c1cccc(F)c1 (centres undefined)		42.5% (inactive)	9.3% (active)	-13.4% (active)		-33.7% (active)	11.5% (inactive)	11.7% (inactive)	-40.3% (active)	-9.41% (active)	7.14% (active)	43.3% (inactive)	23.5% (inactive)	-30.8% (active)	25.8% (inactive)	1.52% (active)	-1.16% (active)	60.8% (inactive)	0.753% (active)	22.4% (inactive)
